DT40 TDP1 no CPT = qHTS for Inhibitors of human tyrosyl-DNA phosphodiesterase 1 (TDP1): qHTS in cells in absence of CPT; DT40 Tdp1-/- hTDP1 cells, no CPT, ATP luminescence, 48 h; Potency, µM (titrated, usually from 46.2 µM), without a hit: at the top dose activity change, negative = growth inhibition, hits mostly inhibitors; hit rate 15% among 420,000; AID 686978, 2013; also: % is scaled to controls: 0 for no effect and ±100 for the full control effect; nearly all actives have a fitted effect of over 55% in size
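Compound effects on proliferation are scored in DT40 Tdp1-/-;hTDP1 cells in the absence of CPT. ATP levels (CellTiter-Glo luminescence) are recorded after a ≥48 hr, 37 °C incubation.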
TDP1 block = blocks human tyrosyl-DNA phosphodiesterase 1; Q9NUW8; recombinant TDP1, AlphaScreen DNA substrate cleavage; Potency, µM (doses to about 130 µM), for inactives: at the top dose activity change, negative = inhibition, actives largely listed as inhibitors; hit rate 0.28% among 350,000; also: % is scaled to controls: 0 for no effect and ±100 for the full control effect; nearly all actives have a fitted effect of over 40% in size
Target sequence (Q9NUW8 whole entry, looked up): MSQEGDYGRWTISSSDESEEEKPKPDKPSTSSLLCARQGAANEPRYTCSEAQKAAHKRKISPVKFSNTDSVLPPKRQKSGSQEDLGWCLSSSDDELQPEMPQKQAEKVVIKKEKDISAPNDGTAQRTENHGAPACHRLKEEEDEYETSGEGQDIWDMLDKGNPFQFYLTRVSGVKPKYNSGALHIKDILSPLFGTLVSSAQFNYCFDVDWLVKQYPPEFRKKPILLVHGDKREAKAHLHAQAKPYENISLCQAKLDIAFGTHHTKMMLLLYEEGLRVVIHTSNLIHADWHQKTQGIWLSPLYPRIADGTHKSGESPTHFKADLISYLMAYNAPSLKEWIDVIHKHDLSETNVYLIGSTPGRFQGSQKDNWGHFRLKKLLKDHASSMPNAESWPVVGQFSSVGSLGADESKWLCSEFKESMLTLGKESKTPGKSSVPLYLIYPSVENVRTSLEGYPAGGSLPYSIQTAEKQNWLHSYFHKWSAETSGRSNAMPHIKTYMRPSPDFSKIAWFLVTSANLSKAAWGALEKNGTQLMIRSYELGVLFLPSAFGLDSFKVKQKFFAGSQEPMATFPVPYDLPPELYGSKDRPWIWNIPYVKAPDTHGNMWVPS
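E. coli-derived human Tdp1, 1 nM final. Cpd preinc 15 min RT; substrate 15 nM final, 5 min RT; AS bead mix 10 ug/ml final, 10 min RT. Signal loss = tyrosine-FITC cleavage. No-enzyme wells = max signal.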
TDP1 cell CPT = DT40-hTDP1 cell growth loss with CPT; chicken DT40 Tdp1-/-;hTDP1 cells + 20 nM CPT, ATP luminescence, 48 h; Potency, µM (top dose mostly 46.2 µM), for the others: at the top dose activity change, negative = growth inhibition, most hits filed as inhibitors; hit rate 12% among 420,000; also: % is scaled to controls: 0 for no effect and ±100 for the full control effect; nearly all actives have a fitted effect of over 55% in size
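Chicken DT40 Tdp1-/- cells complemented with human TDP1, 400 cells/well, exposed to compounds plus 20 nM camptothecin for at least 48 h at 37 C; viability read as ATP content by CellTiter-Glo luminescence.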
ClpP mod = qHTS Assay for Activators of ClpP | ATP-dependent Clp protease proteolytic subunit (Bacillus subtilis (strain 168)), P80244 | purified B. subtilis ClpP, FRET peptide cleavage, 20 min | Potency, µM (titrated, usually from 57.5 µM), without a hit: at the top dose activity change, negative = active | hit rate 1.9% among 340,000 | AID 651965, 2013; active = well fitted falling curve with a large enough effect; inconclusive = small, poorly fitted or top-dose-only effect; inactive = no such curve, though single readings can be large or run the other way; also: the source files actives as falling curves though it sought activators and does not explain the sign; nearly all actives have a fitted effect of over 65% in size
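ClpP 10 microg/mL final, pH 8 Tris/KCl buffer with BSA, glycerol, Tween-20; compound pinned in; FRET-FV substrate; RT 20 min; Ex320/Em430; ΔFRET vs ADEP 5.8 microM, DMSO, no enzyme.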
Numbers without * were called inactive; ? = inconclusive; · = no result given; [ ] = another dose, or the depositor's remark. Most compounds without a hit are left out; they make up all but 17% or so of the library. Unless noted, calls follow the shape of the dose curve; as a rule, active = well fitted curve in the direction sought with a large enough effect; inconclusive = small, poorly fitted or top-dose-only effect, or another doubt; inactive = no such curve, though single readings can be large; an effect the other way counts as inactive or inconclusive. Potency is read from the fitted curve at half-maximal effect.

SMILES	DT40 TDP1 no CPT	TDP1 block	TDP1 cell CPT	ClpP mod
CCOc1ccc(-c2cc(NC(=O)Nc3ccc(Cl)cc3)c(C(=O)OC)s2)cc1	21µM*	0%	?	?
CCN(Cc1ccccc1)C(=O)CN1C(=O)COc2ccc(S(=O)(=O)N3CCOCC3)cc21	-26%	0%	?	1%
Cc1ccc(NC(=O)c2cc(-c3cc(F)ccc3OCC3CCCO3)n[nH]2)cc1NS(C)(=O)=O (stereo not drawn)	15µM*	·	15µM*	0%
Cc1noc(C)c1COc1cccc(C(=O)Nc2ccc(Br)cc2F)c1	6.5µM*	-4%	8.2µM*	-4%
COc1ccc(Cl)cc1S(=O)(=O)NCc1ccc2c(c1)CCN2C(=O)c1cccc(C)c1	4.6µM*	8%	3.3µM*	-4%
COc1ccccc1NC1CCCCC1NS(=O)(=O)c1ccccc1 (stereo not drawn)	-24%	10%	?	1%
O=S(=O)(c1cccc(-c2nc3n(n2)Cc2ccccc2-3)c1)N1CCCC1	?	5%	21µM*	0%
CCOc1[nH]n(-c2ccccc2)c(=O)c1C=Nc1ccc(Cl)cc1	15µM*	-3%	?	1%
CCCCN1CCC(COC(=O)c2cc(Cl)c(N)c3c2OCCO3)CC1	-25%	11%[56.1 µM]	5%	-3%
CCc1ccc(OCC(=O)NNC(=O)c2ccc(NC(=O)C3CC3)cc2)cc1	-1%	·	-14%	1%
N#CC(C(N)=O)=C1CCCCC1	-21%	0%	15%	·
CC(C)COc1ccc(C(=O)CCN2CCCCC2)cc1	2.9µM*	-3%	5.2µM*	0%
O=C(NCc1cccnc1)c1ccccc1CCc1ccccc1	-16%	5%	?	1%
COCCNC(=O)C1(C)CCN(Cc2ccc3ccccc3c2Br)C1 (stereo not drawn)	10µM*	·	29µM*	-1%
C=C(C)c1cccc(C(C)(C)NC(=O)N2CCN(c3ccc(OC)cc3)CC2)c1	?	0%	?	32µM*
COc1ccc(C)cc1NS(=O)(=O)c1cc2c3c(c1)CC(=O)N3CCC2	-9%	0%	-25%	1%
Nc1ncc2c(n1)-c1ccoc1CC2	-22%	·	1%	-3%
Cc1ccc(CNC(=O)C2CCN(S(=O)(=O)c3cc(-c4noc(C)n4)ccc3C)CC2)cc1	2.6µM*	0%	4.6µM*	-1%
Brc1ccc(OCCCOc2cccc3cccnc23)cc1	-23%	·	-1%	·
Cc1nc(Nc2cc(F)ccc2C)c2nnn(Cc3ccccc3)c2n1	21µM*	·	?	·
Cc1ccc(SC[C@H](Cc2ccccc2)N2CC[C@@H](C)CCC2=O)cc1	13µM*	·	11µM*	1%
Cc1c(O)ccc(/C=N/Nc2ncccc2[N+](=O)[O-])c1O	?	·	?	-1%
COc1ccc(NS(=O)(=O)c2ccc3ccccc3c2)c2ncccc12	6.5µM*	·	8.2µM*	-10%
O=C1NC(=O)C(=C2CCOC2=O)N1	6%	·	-6%	-4%
OC(COc1c(F)cc(Br)cc1F)CN1CCc2ccccc2C1 (stereo not drawn)	?	·	?	3%
Cc1cc2cc(CCNC(=O)c3cccc([N+](=O)[O-])c3)c(=O)[nH]c2cc1C	16µM*	3%	?	-5%
COc1ccc(C(=O)C[n+]2cccc(Br)c2)cc1	-15%	2%	-16%	-4%
COc1ccc(NS(=O)(=O)c2cccc(C(=O)NNC(=O)c3ccc(NC(C)=O)cc3)c2)cc1	0%	-13%	14%	-2%
COc1ccc(-c2ccnc3nc(N4CCN(c5ccccc5)CC4)nn23)cc1	21µM*	3%	?	1%
CCN(CC)C(=O)CSc1nnc(COc2cccc(C)c2)n1C	·	-7%	·	·

Compound activity from PubChem.
